Records with an inconclusive call do not appear. Calls of active or inactive are those of the source. The call rests on the fitted dose curve; in most records, active means well fitted cell-killing curve with a large enough effect; inconclusive means small, poorly fitted or top-dose-only effect, or effect the other way; inactive means flat fitted curve, though single readings scatter. *1 amine or outer side, *2 acyl side, *3 side chain or, on linkers, in order; H or OH if unused. Where a SMILES comes first, the peptide text is derived from it. Bridges are numbered along the chain shown (N, C = ends). X6 = O=C(CCC[*:2])[*:1]
What was measured:
Experiment in all cases: Primary qHTS to identify gynecologic anti-cancer compounds using libraries of approved drugs and bioactive compounds (AID 1345084); further: nearly all actives have a fitted effect of over 55% in size
Conditions in all cases: Gynecologic cancer cell panel viability, ATPlite luminescence, 48 h; series mostly up to 57.5 µM
OV90 = test system: OV90
Outline: (§1)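 Luminescence from the ATPlite ATP-monitoring reagent indicates viable cell number; lower signal means cytotoxicity. Cells received compound 16 h after seeding and were exposed for 48 h across five concentrations.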

PA-1 = test system: PA-1
Outline: as §1

SKOV3 = test system: SKOV3
Outline: as §1

Tov-21-G = test system: Tov-21-G
Outline: as §1

Tov112D = test system: Tov112D
Outline: as §1
On the % scale 0 is the no-effect control and ±100 the full control effect.

CC1(C)CC[C@]2(C(=O)O)CC[C@]3(C)C(=CCC4[C@@]5(C)CC[C@H](O[C@@H]6O[C@H](C(=O)O)[C@@H](O)[C@H](O)[C@H]6O)C(C)(CO)C5CC[C@]43C)C2C1 (stereo not given in full)
inactive: Potency (OV90) | Potency (PA-1) | Potency (SKOV3) | Potency (Tov-21-G) | Potency (Tov112D)

CC1=C(C)C(=O)OC(C(C)C2C(O)CC3C4C5OC5C5(O)CC(OC6OC(CO)C(O)C(O)C6O)CC(O)C5(C)C4CCC32C)C1 (stereo not given)
inactive: Potency (OV90) | Potency (PA-1) | Potency (SKOV3) | Potency (Tov-21-G) | Potency (Tov112D)

COc1cc(/C=C/C(=O)OC2CC3CCC2(C)C3(C)C)ccc1O (stereo not given)
inactive: Potency (OV90) | Potency (PA-1) | Potency (SKOV3) | Potency (Tov-21-G) | Potency (Tov112D)

CO[C@@H](Cc1ccc(OCCc2nc(-c3ccccc3)oc2C)c2ccsc12)C(=O)O
inactive: Potency (OV90) | Potency (PA-1) | Potency (SKOV3) | Potency (Tov-21-G) | Potency (Tov112D)

O=C(O[C@H]1[C@@H]2C=CO[C@@H](O[C@@H]3O[C@H](CO)[C@@H](O)[C@H](O)[C@H]3O)[C@@H]2[C@@]2(CO)O[C@@H]12)c1ccc(O)c(O)c1
inactive: Potency (OV90) | Potency (PA-1) | Potency (SKOV3) | Potency (Tov-21-G) | Potency (Tov112D)

C/C=C1\[C@H](O[C@@H]2O[C@H](CO)[C@@H](O)[C@H](O)[C@H]2O)OC=C(C(=O)OC)[C@H]1CC(=O)OC
inactive: Potency (OV90) | Potency (PA-1) | Potency (SKOV3) | Potency (Tov-21-G) | Potency (Tov112D)

O=c1c2ccccc2nc2n1CCC2O (stereo not given)
inactive: Potency (OV90) | Potency (PA-1) | Potency (SKOV3) | Potency (Tov-21-G) | Potency (Tov112D)

COc1ccccc1CC(C(=O)O)N(C)C(=O)c1ccccc1 (stereo not given)
inactive: Potency (OV90) | Potency (PA-1) | Potency (SKOV3) | Potency (Tov-21-G) | Potency (Tov112D)

OCCc1ccc(O[C@@H]2O[C@H](CO)[C@@H](O)[C@H](O)[C@H]2O)c(O)c1
inactive: Potency (OV90) | Potency (PA-1) | Potency (SKOV3) | Potency (Tov-21-G) | Potency (Tov112D)

CC1=CC2(O)/C=C/C(C)(O)CC(O)/C=C/C(=O)OC23C(=O)NC(CC(C)C)C3C1C (stereo not given)
inactive: Potency (OV90) | Potency (PA-1) | Potency (SKOV3) | Potency (Tov-21-G) | Potency (Tov112D)

C[C@@H]1CC[C@]2(C(=O)O)CC[C@]3(C)C(=CCC4[C@]5(C)C(CC[C@]43C)C(C)(C)[C@@H](O)[C@H](O)[C@@H]5O)C2[C@]1(C)O (stereo not given in full)
inactive: Potency (OV90) | Potency (PA-1) | Potency (SKOV3) | Potency (Tov-21-G) | Potency (Tov112D)

NC(Cc1c[nH]c2ccccc12)C(=O)NC(CCC(=O)O)C(=O)O (stereo not given)
inactive: Potency (OV90) | Potency (PA-1) | Potency (SKOV3) | Potency (Tov-21-G) | Potency (Tov112D)

OC1COC(OCC2OC(OCCc3ccccc3)C(O)C(O)C2O)C(O)C1O (stereo not given)
inactive: Potency (OV90) | Potency (PA-1) | Potency (SKOV3) | Potency (Tov-21-G) | Potency (Tov112D)

COc1c2c(c(C)c3c1C(=O)OC3)OC1(C)CC(O)C3(O)C(C)(C)OC(=O)CCC3(C)C1C2 (stereo not given)
inactive: Potency (OV90) | Potency (PA-1) | Potency (SKOV3) | Potency (Tov-21-G) | Potency (Tov112D)

O=c1ccn(C2OC(CO)C(O)C2O)c(=O)[nH]1 (stereo not given)
inactive: Potency (OV90) | Potency (PA-1) | Potency (SKOV3) | Potency (Tov-21-G) | Potency (Tov112D)

C[C@@H]1C[C@H](O[C@@H]2O[C@H](CO[C@@H]3OC[C@](O)(CO)[C@H]3O)[C@@H](O)[C@H](O)[C@H]2O)CC(C)(C)[C@H]1/C=C/[C@@H](C)O
inactive: Potency (OV90) | Potency (PA-1) | Potency (SKOV3) | Potency (Tov-21-G) | Potency (Tov112D)

C=C1CCC(OC(C)=O)C2(C)CC3(O)OC(=O)C(C)=C3CC12 (stereo not given)
inactive: Potency (OV90) | Potency (PA-1) | Potency (SKOV3) | Potency (Tov-21-G) | Potency (Tov112D)

CC(C)[C@@H](C)/C=C/[C@@H](C)[C@H]1CC[C@H]2C3=CC=C4C[C@@H](O)CC[C@]4(C)[C@H]3CC[C@]12C
inactive: Potency (OV90) | Potency (PA-1) | Potency (SKOV3) | Potency (Tov-21-G) | Potency (Tov112D)

COc1cc(/C=C/C(=O)OC[C@H]2O[C@H](O[C@]3(CO)O[C@H](CO)[C@@H](O)[C@@H]3O)[C@H](O)[C@@H](O)[C@@H]2O)cc(OC)c1O
inactive: Potency (OV90) | Potency (PA-1) | Potency (SKOV3) | Potency (Tov-21-G) | Potency (Tov112D)

C=C1CC[C@H]2[C@@H](/C=C(\C)C(=O)[C@@]3(OC(C)=O)C[C@H](C)[C@H](OC(C)=O)[C@@H]3[C@H]1OC(C)=O)C2(C)C
inactive: Potency (OV90) | Potency (PA-1) | Potency (SKOV3) | Potency (Tov-21-G) | Potency (Tov112D)

CC(=O)OC(CSC1CCC(=O)OC(C)CCC(=O)C1)C(=O)O (stereo not given)
inactive: Potency (OV90) | Potency (PA-1) | Potency (SKOV3) | Potency (Tov-21-G) | Potency (Tov112D)

CC[C@H](C)[C@@H]1NC(=O)[C@H](Cc2ccc(OC)cc2)NC(=O)CCCSC[C@@H](C(=O)N2CCC[C@H]2C(=O)N[C@@H](CC(C)C)C(=O)NCC(N)=O)NC(=O)[C@H](CC(N)=O)NC(=O)[C@H](CCC(N)=O)NC1=O (Y(Me)IQNCPLG-NH2; linker N-5 via X6)
inactive: Potency (OV90) | Potency (PA-1) | Potency (SKOV3) | Potency (Tov-21-G) | Potency (Tov112D)

O=C(c1ccc(C#Cc2cccc(F)c2)cn1)N1CC2CC2C1 (stereo not given)
inactive: Potency (OV90) | Potency (PA-1) | Potency (SKOV3) | Potency (Tov-21-G) | Potency (Tov112D)

Cn1c(=O)c2nc(/C=C/c3cccc(Cl)c3)n(C)c2n(C)c1=O
inactive: Potency (OV90) | Potency (PA-1) | Potency (SKOV3) | Potency (Tov-21-G) | Potency (Tov112D)

C=CC(C)(C)C12CC3C(=O)NC(Cc4cnc[nH]4)C(=O)N3C1Nc1ccccc12 (stereo not given)
inactive: Potency (OV90) | Potency (PA-1) | Potency (SKOV3) | Potency (Tov-21-G) | Potency (Tov112D)

CC1OC(O[C@H]2[C@@H](O)C[C@@]3(C)C([C@H](O)C[C@]4(C)C3CC=C3C5CC(C)(C)CC[C@]5(C(=O)OC5OC(CO)C(O)C(O)C5OC5OCC(OC6OCC(OC7OCC(O)C(O)C7O)C(O)C6O)C(OC6OCC(O)(CO)C6O)C5O)CC[C@]34C)[C@]2(C)CO)C(O)C(O)C1O (stereo not given in full)
inactive: activity change, negative = cytotoxicity (OV90) 3.36% [at 6.55 µM] | activity change, negative = cytotoxicity (PA-1) 2.16% [at 6.55 µM] | activity change, negative = cytotoxicity (SKOV3) -0.54% [at 6.55 µM] | activity change, negative = cytotoxicity (Tov-21-G) -10.9% [at 6.55 µM] | activity change, negative = cytotoxicity (Tov112D) 7.32% [at 6.55 µM]

O=C(/C=C/c1ccc(O)cc1)OC[C@H]1O[C@@H](OC(=O)/C=C/c2ccccc2)[C@H](O)[C@@H](O)[C@@H]1O
inactive: Potency (OV90) | Potency (PA-1) | Potency (SKOV3) | Potency (Tov-21-G) | Potency (Tov112D)

COc1cc(O[C@@H]2O[C@H](CO)[C@@H](O)[C@H](O)[C@H]2O)c(CCC(=O)OC[C@H]2O[C@@H](Oc3cc(OC)c(C4OC(=O)C(C)(O)C4O)cc3CCC(=O)O)[C@H](O)[C@@H](O)[C@@H]2O)cc1C1OC(=O)C(C)(O)C1O (stereo not given in full)
inactive: activity change, negative = cytotoxicity (OV90) -1.59% [at 11.6 µM] | activity change, negative = cytotoxicity (PA-1) -4.41% [at 11.6 µM] | activity change, negative = cytotoxicity (SKOV3) -20.1% [at 11.6 µM] | activity change, negative = cytotoxicity (Tov-21-G) -4.07% [at 11.6 µM] | activity change, negative = cytotoxicity (Tov112D) 3.59% [at 11.6 µM]

C=CCc1ccc(O[C@@H]2O[C@H](CO[C@@H]3O[C@@H](C)[C@H](O)[C@@H](O)[C@H]3O)[C@@H](O)[C@H](O)[C@H]2O)cc1
inactive: Potency (OV90) | Potency (PA-1) | Potency (SKOV3) | Potency (Tov-21-G) | Potency (Tov112D)

CCC(CC)n1ccc2c(C(=O)NCc3c(C)cc(C)[nH]c3=O)cc(C#N)cc21
inactive: Potency (OV90) | Potency (PA-1) | Potency (SKOV3) | Potency (Tov-21-G) | Potency (Tov112D)

C[C@]1(O)CC[C@@H]2C(C(=O)O)=CO[C@@H](O[C@@H]3O[C@H](COC(=O)c4ccc(O)cc4)[C@@H](O)[C@H](O)[C@H]3O)[C@@H]21
inactive: Potency (OV90) | Potency (PA-1) | Potency (SKOV3) | Potency (Tov-21-G) | Potency (Tov112D)

C=CC(C)(O)CC/C=C(\C)C(=O)OCC1OC(OC2CCC3(C)C(CCC4(C)C3CC=C3C5CC(C)(C)C(O)CC5(C(=O)O)CCC34C)C2(C)C)C(O)C(OC2OC(CO)C(O)C(OC3OC(CO)C(O)C(OC4OC(COC5OC(CO)C(O)C(O)C5O)C(O)C(O)C4O)C3O)C2O)C1O (stereo not given)
inactive: activity change, negative = cytotoxicity (OV90) 12.5% [at 6.55 µM] | activity change, negative = cytotoxicity (PA-1) 15.1% [at 6.55 µM] | activity change, negative = cytotoxicity (SKOV3) 0.954% [at 6.55 µM] | activity change, negative = cytotoxicity (Tov-21-G) 2.74% [at 6.55 µM] | activity change, negative = cytotoxicity (Tov112D) -3.38% [at 6.55 µM]

COc1ccc([C@@H]2N[C@H](C(=O)O)Cc3c2[nH]c2ccccc32)cc1CN1CCN(c2ccccc2F)CC1
inactive: Potency (OV90) | Potency (PA-1) | Potency (SKOV3) | Potency (Tov-21-G) | Potency (Tov112D)

CNC(=O)COC(=O)NCCC1CCN(c2cccc(C)n2)CC1
inactive: Potency (OV90) | Potency (PA-1) | Potency (SKOV3) | Potency (Tov-21-G) | Potency (Tov112D)

COC(=O)C1=CO[C@@H](O[C@@H]2O[C@H](CO[C@@H]3O[C@H](COC(=O)/C=C/c4ccc(O)cc4)[C@@H](O)[C@H](O)[C@H]3O)[C@@H](O)[C@H](O)[C@H]2O)[C@@H]2C(CO)=CC[C@H]12
inactive: Potency (OV90) | Potency (PA-1) | Potency (SKOV3) | Potency (Tov-21-G) | Potency (Tov112D)

C=C1CCC2C(OC(=O)C2(O)COC(C)=O)C2C(=C)C(O)CC12 (stereo not given)
inactive: Potency (OV90) | Potency (PA-1) | Potency (SKOV3) | Potency (Tov-21-G) | Potency (Tov112D)
